The test system of assay [1] is Zika virus NS2B-NS3 protease (linked construct). Briefly: Primary screen NINDS Rhodamine qHTS for Zika virus inhibitors (AID 1347160). Note: nearly all actives have a fitted effect of over 55% in size. An outline of the steps: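 Purified linked NS2B-NS3 protease (NS2B hydrophilic domain joined to NS3 protease by flexible linker), 25 nM in 10 mM Tris-HCl pH 8.0, 0.01% Tween 20. Compounds titrated, 15 min preincubation at room temperature; 1.5 microM Rhodamine110 substrate, FITC fluorescence change over 15 min.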
On the technique in general: qHTS replaces the single test concentration by a dilution series.

Assay [2] addresses Calcium and integrin-binding protein 1 (Homo sapiens) (UniProt Q99828). Briefly: Primary qHTS for Identification of Calcium Integrin Binding Protein 1 (CIB1) Competitor (AID 1508620).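 Note: GST tagged CIB1 binding a fluorescein labelled alphaIIb integrin peptide tracer; top concentration of the series differs between compounds; % is set by controls: 0 for no effect and ±100 for the full control effect.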 An outline of the steps:
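Fluorescence polarization competition: GST-tagged CIB1 (1 uM final) preincubated with compound 15 min at room temperature, then FITC-labelled alphaIIb peptide (100 nM final) added. After 15 min at room temperature, polarization read at Ex 480/Em 540.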

Assay [3] addresses Glutathione peroxidase 1 (Homo sapiens) (UniProt P07203). The assay can be described thus: Primary qHTS Assay for Inhibitors of Recombinant Selenoprotein Glutathione Peroxidase 1 (GPX1) (AID 1845191). Note: nearly all actives have a fitted effect of over 65% in size. An outline of the steps:
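GR-coupled assay: compounds preincubated 30 min at room temperature with GPX1, then reaction started with CHP; final 10 nM GPX1, 1 mM GSH, 0.5 mM CHP, 0.5 mM NADPH, 100 nM GR, 0.01% BSA, pH 7.5 Tris buffer. NADPH fluorescence (340/450 nm) read at 0 and 15 min.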

For assay [4], the target named is Luciferin 4-monooxygenase (Photinus pyralis) (UniProt P08659). Briefly: Primary firefly luciferase (FLuc) qHTS assay for identification of artifact compounds. (AID 1845220). Note: nearly all actives have a fitted effect of over 60% in size. The conditions noted are these: outcome: dose series up to 54.1 µM unless noted. An outline of the steps:
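Titrated compounds were incubated 15 min at RT, protected from light, with luciferin and ATP at 10 uM; reaction started with 10 nM FLuc, luminescence imaged at 5 min, and concentration-response fitted by Hill equation.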

Assay [5] is described as follows: Primary fluorescence-based thiol-reactive (MSTI) qHTS assay for identification of artifact compounds. (AID 1845221).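 Note: thiol-reactive compounds lower the probe fluorescence signal; nearly all actives have a fitted effect of over 65% in size.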 An outline of the steps:
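Compounds were incubated 1 h at room temperature in the dark with the MSTI probe (4 uM) in PBS pH 7.4, 2% DMSO. Signals were normalized between Acetyl-MSTI and MSTI.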

Assay [6] concerns Nanoluciferase (engineered Oplophorus gracilirostris luciferase). Briefly: Primary Nanoluciferase (NLuc) qHTS assay for identification of artifact compounds. (AID 1845222).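 Note: NLuc secreted into diluted conditioned medium of S16 cells; 0% = DMSO and -100% = no enzyme.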 An outline of the steps: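 qHTS format, against NLuc in S16 cell-conditioned medium. Nano-Glo substrate 1:100 was added after 15 min at room temperature. Luminescence was taken after a further 5 min.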
A short description of assay [7]: Primary redox qHTS assay for identification of artifact compounds. (AID 1845223).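 Note: 0% = DMSO and 100% = reference compound.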 An outline of the steps: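 Amplex Red (25 uM) and HRP (250 mU/mL) in HBSS, with compounds for 15 min, then 250 uM DTT for 30 min, room temperature, dark. Fluorescence 525/598 nm read; normalized to DMSO and 10 uM DA3003; Hill fit.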
The test system of a further assay is HaCat. Briefly: Cytotoxic Profiling of Annotated Libraries Using Quantitative High-Throughput Screening (AID 1296008). For max response: % is set by controls: 0 for no effect and ±100 for the full control effect. Note: nearly all actives have a fitted effect of over 60% in size. Note: potency is the fitted concentration of half-maximal effect. The note with it: Five cell lines viability, CellTiter-Glo ATP luminescence, 48-72 h; max response: hits give low values. An outline of the steps: (§1)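 Cells exposed to compounds for 48 or 72 hr at 37 degrees Celsius. Viability read as ATP-coupled luminescence with CellTiter-Glo after 10 min at room temperature.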
(In general: Cellular ATP, detected with luciferase, serves as a proxy for viable cell number.)

A further assay concerns C33A. Briefly: Primary qHTS to identify gynecologic anti-cancer compounds using libraries of approved drugs and bioactive compounds (AID 1345084). Note: nearly all actives have a fitted effect of over 55% in size. Note: potency is the fitted concentration of half-maximal effect. The note with it: Gynecologic cancer cell panel viability, ATPlite luminescence, 48 h; series mostly up to 57.5 µM. An outline of the steps: (§2)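 Luminescence from the ATPlite ATP-monitoring reagent indicates viable cell number; lower signal means cytotoxicity. Cells received compound 16 h after seeding and were exposed for 48 h across five concentrations.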

The next assay concerns CAOV3. Described as above. The note with it: Gynecologic cancer cell panel viability, ATPlite luminescence, 48 h; series mostly up to 57.5 µM. An outline of the steps:
as §2

A further assay relates to CASKI. The assay is described as above. The note with it: Gynecologic cancer cell panel viability, ATPlite luminescence, 48 h; series mostly up to 57.5 µM. An outline of the steps:
as §2

The subject of another assay is Es-2. The assay is described as above. The conditions noted are these: Gynecologic cancer cell panel viability, ATPlite luminescence, 48 h; series mostly up to 57.5 µM. An outline of the steps:
as §2

In another assay the test system is Hek293T. Described as above. The conditions noted are these: Gynecologic cancer cell panel viability, ATPlite luminescence, 48 h, control line for the selectivity index; series mostly up to 57.5 µM. An outline of the steps: as §2
The next assay deals with JEG-3. The assay is described as above. The conditions noted are these: Gynecologic cancer cell panel viability, ATPlite luminescence, 48 h; series mostly up to 57.5 µM. An outline of the steps: as §2
The next assay relates to OV90. The assay is described as above. The conditions noted are these: Gynecologic cancer cell panel viability, ATPlite luminescence, 48 h; series mostly up to 57.5 µM. An outline of the steps: as §2
In another assay the test system is PA-1. The description is as above. The note with it: Gynecologic cancer cell panel viability, ATPlite luminescence, 48 h; series mostly up to 57.5 µM. An outline of the steps:
as §2

Another assay has as its system Tov-21-G. Described as above. The conditions noted are these: Gynecologic cancer cell panel viability, ATPlite luminescence, 48 h; series mostly up to 57.5 µM. An outline of the steps:
as §2

Another assay relates to Tov112D. Described as above. The note with it: Gynecologic cancer cell panel viability, ATPlite luminescence, 48 h; series mostly up to 57.5 µM. An outline of the steps:
as §2

Assay [8] deals with Phospholipid hydroperoxide glutathione peroxidase GPX4 (Homo sapiens) (UniProt P36969). The assay can be described thus: Primary qHTS Assay for Inhibitors of Recombinant Selenoprotein Glutathione Peroxidase 4 (GPX4) (AID 1845192). Note: nearly all actives have a fitted effect of over 65% in size. An outline of the steps:
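GR-coupled assay: recombinant GPX4 preincubated 30 min with compound at room temperature; final 200 nM GPX4, 1 mM GSH, 0.5 mM cumene hydroperoxide, 0.5 mM NADPH, 100 nM GR, 0.01% BSA, pH 7.5 Tris. NADPH fluorescence (340/450 nm) read at 0 and 15 min.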

The next assay concerns NIH3T3. The assay can be described thus: Cytotoxic Profiling of Annotated Libraries Using Quantitative High-Throughput Screening (AID 1296008). For max response: % is set by controls: 0 for no effect and ±100 for the full control effect. Note: nearly all actives have a fitted effect of over 60% in size. Note: potency is the fitted concentration of half-maximal effect. The note with it: Five cell lines viability, CellTiter-Glo ATP luminescence, 48-72 h; max response: hits give low values. An outline of the steps:
as §1

Unmarked numbers belong to inactive results. Inconclusive results are not listed. The source made the active and inactive calls. Calls come from the whole dose curve; as a rule, active = well fitted curve in the direction sought with a large enough effect; inconclusive = small, poorly fitted or top-dose-only effect, or another doubt; inactive = no such curve, though single readings can be large; an effect the other way counts as inactive or inconclusive.

Calcium and integrin-binding protein 1 (Homo sapiens), sequence (Q99828 whole entry, looked up): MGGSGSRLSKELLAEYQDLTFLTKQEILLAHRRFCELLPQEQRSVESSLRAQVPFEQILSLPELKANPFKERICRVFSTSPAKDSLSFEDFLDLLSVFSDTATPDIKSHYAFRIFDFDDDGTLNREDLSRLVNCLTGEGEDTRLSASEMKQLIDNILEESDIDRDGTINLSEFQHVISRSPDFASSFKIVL
Phospholipid hydroperoxide glutathione peroxidase GPX4 (Homo sapiens), sequence (P36969 whole entry, looked up): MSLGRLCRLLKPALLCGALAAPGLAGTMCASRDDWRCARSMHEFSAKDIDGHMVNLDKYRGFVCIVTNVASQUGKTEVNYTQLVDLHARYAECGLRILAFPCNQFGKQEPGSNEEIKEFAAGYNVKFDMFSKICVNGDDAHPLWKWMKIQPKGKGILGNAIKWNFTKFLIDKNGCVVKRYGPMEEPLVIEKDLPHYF
Glutathione peroxidase 1 (Homo sapiens), sequence (P07203 whole entry, looked up): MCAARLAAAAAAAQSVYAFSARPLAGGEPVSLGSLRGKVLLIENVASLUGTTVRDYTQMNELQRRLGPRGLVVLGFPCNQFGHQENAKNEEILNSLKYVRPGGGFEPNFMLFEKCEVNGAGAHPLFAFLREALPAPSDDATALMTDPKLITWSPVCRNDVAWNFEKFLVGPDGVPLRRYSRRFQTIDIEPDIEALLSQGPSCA

Regarding `C#CC1(O)CCC2C3CCC4=CC(=O)CCC4=C3C=CC21C` (centres undefined), the Potency result in [1], in [2], in assay [3], in [5], in assay [6] and in assay [7] was “inactive” each time. Also, the Potency result with C33A, in the assay with CAOV3, in the assay on CASKI, with Es-2, with Hek293T and in the assay on JEG-3 was “inactive” each time. Also, the Potency entry in the assay on OV90, in the assay with Tov-21-G and with Tov112D was “inactive” throughout. The compound was classed as inactive (in assay [4]; in the assay on HaCat). Further, in the assay on PA-1, the Potency was 11200 nM (active).
Take `C[C@@H]1CCC2[C@@H](C)C(=O)OC3O[C@@]4(C)CCC1[C@]32OO4` (some centres undefined): the Potency result (in assay [1]; in assay [8]; in assay [6]; in assay [7]; in the assay on C33A; in the assay on CAOV3) was “inactive” each time. In addition, the Potency entry in the assay on CASKI, in the assay with Es-2, in the assay with Hek293T, in the assay with JEG-3, in the assay with OV90 and with PA-1 was “inactive” throughout. Moreover, the Potency entry with Tov-21-G and with Tov112D was “inactive” each time. For the same compound, the result in assay [4] was inactive. Besides, the max response is -1.21% in the assay on HaCat and -13.5% in the assay on NIH3T3.
For `NCCCCCNC1(c2ccccc2)CCCCC1`, the Potency result in assay [1], in [2], in assay [3], in assay [8], in [5] and in assay [6] was “inactive” in each case. Moreover, the Potency entry (in assay [7]; in the assay on C33A; in the assay with CAOV3; in the assay with CASKI; with Es-2; in the assay with Hek293T) was “inactive” throughout. The Potency entry with JEG-3, in the assay on OV90, in the assay on PA-1, with Tov-21-G and in the assay on Tov112D was “inactive” throughout. Besides, the compound was classed as inactive (in assay [4]; in the assay on HaCat). Moreover, in the assay on NIH3T3, the max response was -1.15%.
On to `CC[C@@H]1C[C@H]2CC[C@H](O2)[C@H](C)C(=O)O[C@@H](C)C[C@@H]2CC[C@@H](O2)[C@@H](C)C(=O)O[C@H](C)C[C@H]2CC[C@H](O2)[C@H](C)C(=O)O[C@@H](C)C[C@@H]2CC[C@@H](O2)[C@@H](C)C(=O)O1`, for which the Potency result in assay [1], in assay [2], in assay [3], in [8], in assay [6] and in assay [7] was “inactive” in each case. Besides, the Potency entry in the assay with JEG-3 was “inactive”. Further, the outcome in assay [4] is “inactive [at 25.7 µM]”. Further, the Potency in the assay on HaCat is 485 nM (active); in the assay with NIH3T3, 86.2 nM (active); in the assay on CAOV3, 562 nM (active); in the assay with CASKI, 501 nM (active); in the assay with Es-2, 708 nM (active); in the assay on Hek293T, 282 nM (active). The Potency is 447 nM (active) in the assay with OV90 and 398 nM (active) with PA-1.
As to `CN(Cc1cccc(-c2ccncc2)c1)C(=O)Oc1ccc(-c2ccc(C(N)=O)cc2)cc1`, the Potency result (in assay [1]; in assay [3]; in assay [8]; in assay [5]; in assay [6]; with C33A) was “inactive” in each case. The Potency result with CAOV3, with CASKI, in the assay on Es-2, in the assay with Hek293T, in the assay with JEG-3 and with OV90 was “inactive” each time. In addition, the Potency result in the assay on PA-1, in the assay on Tov-21-G and in the assay on Tov112D was “inactive” throughout. Also, the outcome (in assay [4]; in the assay with HaCat) was inactive. For the same compound, the max response in the assay on NIH3T3 was 2.66%.
`CC12Cc3cn[nH]c3C=C1CCC1C2CCC2(C)C1CCC2(C)O` (centres undefined): the Potency entry in assay [1], in assay [2], in [3], in assay [8], in [5] and in assay [6] was “inactive” throughout. Also, the Potency result (in assay [7]; in the assay on C33A; with CAOV3; in the assay with CASKI; with Es-2; with Hek293T) was “inactive” throughout. Besides, the Potency entry with JEG-3, in the assay on OV90, in the assay on PA-1, in the assay with Tov-21-G and in the assay with Tov112D was “inactive” in each case. In addition, the outcome in assay [4] was inactive. Further, the max response in the assay on HaCat was -0.609%; with NIH3T3 it was -0.979%.
